Results as given in PubChem BioAssay AID463195 (Sanford-Burnham Center for Chemical Genomics, 2010).
In all, about 330,000 compounds went through this assay and about 4,600 (1.4%) were called active. The list comes from a sample in which actives are over-represented; it also holds similar structures and randomly drawn compounds. A number with no mark means an inactive call.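 Rule for the calls: active = inhibition of 40% or more at the single tested concentration; inactive = the rest.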

assay: growth inhibitors of isogenic TIM10 control yeast, primary screen, counter-screen for tim10-1 yeast inhibitor project, luminescence, uHTS (AID 463195);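 note: wild-type TIM10 isogenic control strain grown at permissive 25 °C; 0% = DMSO yeast wells and 100% = minimal medium wells without yeast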; conditions: S. cerevisiae TIM10 strain growth, BacTiter-Glo luminescence, 24 h; at 10 µM; active compounds read high

Going from `O=C(CNC(=O)c1cccs1)N/N=C/c1cccc(Br)c1` to `O=C(N/N=C/c1cccc(Br)c1)c1ccc(N2CCCC2=O)cc1`, the inhibition falls from 18.4% to 12%.

Going from `CC(C)(C)OC(=O)C[C@@H]1C/C=C\C[C@@H](CC(=O)NCCO)C(=O)N[C@H](Cc2c[nH]c3ccccc23)COC1=O` to `CCN(C(=O)COC(=O)CCOc1cccc(C)c1)c1c(N)n(Cc2ccccc2)c(=O)[nH]c1=O`, the inhibition rises from -3.29% to -2.83%.

Compared with `CC(C)CCn1cnc2c1c(=O)n(CC(=O)NC(N)=O)c(=O)n2Cc1ccccc1`, `COc1ccccc1OCCC(=O)OCC(=O)NCc1ccccc1` is higher in inhibition: 2.63% for the first, 9.81% for the second.

First: COc1cc(C(=O)NN(CCC#N)C2=NS(=O)(=O)c3ccccc32)cc(OC)c1OC
Second: COc1cccc(NC(=O)COC(=O)CCOc2ccccc2OC)c1
The inhibition of the first is lower: 8.55% for the first, 30% for the second.

Compared with `Nc1ccc(-c2nnc(-c3ccccc3)o2)cc1`, `Cc1nc(NNC(=O)c2ccccc2)cc(-c2ccccc2)n1` is higher in inhibition: 8.79% for the first, 10.7% for the second.

Compared with `CC1=NNC(=O)C1Cc1c(Cl)cccc1Cl` (centres undefined), `NC(=S)Nc1c(Cl)cccc1Cl` is lower in inhibition: 13.4% for the first, -2.06% for the second.

First: COc1ccc(N2C(=O)C(CC(=O)Nc3ccc(F)cc3)N(CCc3cccs3)C2=O)cc1 (centres undefined)
Second: COc1ccc(C(=O)CCC(=O)Nc2ccc(Cl)cc2)cc1
The inhibition of the first is higher: 27.1% for the first, -25.2% for the second.

Compared with `CC(=O)C1=C(O)C(=O)N(c2cccnc2)C1c1ccc([N+](=O)[O-])cc1` (centres undefined), `CCc1ccccc1NC1c2ccccc2C(=O)N1c1cccnc1` (centres undefined) is higher in inhibition: -3.83% for the first, -1.26% for the second.

Compared with `COc1ccc(-c2c(C)cc3oc(=O)cc(-c4ccccc4)c3c2C)cc1C=O`, `COc1cccc(-n2cc3c(c2-c2ccccc2)c(=O)n(C)c(=O)n3C)c1` is higher in inhibition: -23.6% for the first, -0.343% for the second.

First: COc1ccccc1C1=Nc2cccc3cccc(c23)N1
Second: Fc1ccccc1N=C1Nc2cccc3cccc1c23
The inhibition of the first is higher: 8.32% for the first, 5.3% for the second.

First: CCO/C=C1\C(=O)N(c2ccc(OCC)cc2)C(=O)c2ccccc21
Second: CCOc1ccccc1Oc1cn[nH]c1-c1ccc(OC)cc1O
The inhibition of the first is higher: 1.43% for the first, -79.8% for the second.

Going from `CSc1ccccc1NC(=O)COC(=O)CCCOc1ccc(C)cc1` to `CCN(CC(=O)Nc1ccc(OC)cc1)C(=O)CSCc1ccc(C)cc1`, the inhibition falls from -8.29% to -9.01%.

First: Cc1cccc(OCc2nnc(SCc3nc4cc(C(F)(F)F)ccc4c(=O)[nH]3)o2)c1
Second: Cc1ccc(-c2noc(CSc3nnc(-c4cccs4)n3C)n2)cc1
The inhibition of the first is higher: 23% for the first, 12.3% for the second.

First: Cc1ccccc1OCC(=O)Nc1ccc2c(c1)ncn2C
Second: Cc1ccccc1OCC(=O)Nc1ccc(S(=O)(=O)N2CCOCC2)cc1
The inhibition of the first is lower: 2.51% for the first, 18.7% for the second.

First: CCC(C)N(C(=O)Cn1nc(C)c([N+](=O)[O-])c1C)C1CCS(=O)(=O)C1 (centres undefined)
Second: CCN(CC(=O)NC(C)C)C(=O)c1cc(S(=O)(=O)N2CCCCC2)ccc1N1CCCCC1
The inhibition of the first is higher: 2.63% for the first, -4.18% for the second.

Compared with `CCN(CC(=O)Nc1ccc2c(c1)OCCO2)Cc1cc(=O)oc2cc(C)c(C)cc12`, `Cc1cc2oc(=O)cc(CN3CCN(S(=O)(=O)c4cccs4)CC3)c2cc1C(C)C` is lower in inhibition: 2.82% for the first, -1.14% for the second.

First: Cc1cccc(-c2nc3ccc(C(=O)NCCN4CCN(C)CC4)cc3nc2-c2cccc(C)c2)c1
Second: Cn1nnc2cc(C(=O)NCCC3=CCCCC3)ccc21
The inhibition of the first is higher: 11.7% for the first, 9.76% for the second.

Going from `O=C(NCc1cccnc1)c1cnc2ccccc2n1` to `CN(C(=O)c1ccccn1)c1nnc(-c2ccccn2)s1`, the inhibition falls from 3.89% to 1.41%.

Compared with `O=C(O)Cc1csc(NC(=O)CSc2nnnn2-c2ccc(O)cc2)n1`, `Cn1cccc1Cc1nnc(SCC(=O)NCCc2ccccc2)n1-c1ccc(F)cc1` is higher in inhibition: -3.77% for the first, 10.2% for the second.

First: O=C(CCCN1C(=O)CCC1=O)Nc1ccc(Cl)c(C(F)(F)F)c1
Second: CS(=O)(=O)N(CC(=O)Nc1ccc(Cl)c(Cl)c1)C1CCCCC1
The inhibition of the first is lower: -0.757% for the first, 27.6% for the second.

First: COc1cccc(NC(=O)C(=O)c2cn(CC(=O)N3CCOCC3)c3ccccc23)c1
Second: COc1ccc2oc(=O)cc(CN3CCOCC3)c2c1
The inhibition of the first is higher: 11.5% for the first, -8.83% for the second.

Going from `COc1cccc(C(C(=O)NC2CCCC2)N(C(=O)c2ccco2)c2cccc(C(C)=O)c2)c1OC` (centres undefined) to `O=C(NCc1ccccc1)C(c1ccco1)N(C(=O)c1csnn1)c1ccccc1F` (centres undefined), the inhibition falls from 11.8% to 5.22%.

Going from `O=C(/C=C/c1c(F)cccc1Cl)Nc1nn[nH]n1` to `COc1ccc(CCNC(=O)c2cnc(Cl)c(Cl)c2)cc1`, the inhibition falls from 0.073% to -23.1%.

Going from `CCOC(=O)NC(=O)/C(C#N)=C\c1ccccc1` to `O=C1CCN(C(=O)Nc2ccccc2)N1`, the inhibition falls from 15.6% to -12.2%.

First: COc1ccc(Nc2ccc([N+](=O)[O-])cn2)cn1
Second: O=C1Nc2ccc([N+](=O)[O-])cc2C1=Nc1cccc(CO)c1
The inhibition of the first is lower: 1.7% for the first, 8.6% for the second.

Compared with `CCCCn1nc(C(=O)Nc2ccc(S(=O)(=O)Nc3ncccn3)cc2)c2ccccc2c1=O`, `Cc1cc(C)nc(NS(=O)(=O)c2ccc(N/C=C\C(=O)c3cccs3)cc2)n1` is lower in inhibition: 6.41% for the first, -1.27% for the second.

First: Cc1ccc(CN(N=Nc2nonc2N)c2nonc2N)c(C)c1
Second: Cc1ccc(Nc2nc(CSc3nnc(-c4ccncc4)n3-c3ccccc3C)cs2)cc1
The inhibition of the first is higher: 36.7% for the first, 19.6% for the second.

First: CCCOCC(O)CC(CC)C(=O)NNC(=S)Nc1ccccc1 (centres undefined)
Second: CC(=O)c1c(Nc2ccccc2)sc(C(=O)c2ccccc2)c1C
The inhibition of the first is higher: 7.95% for the first, -7.77% for the second.

Going from `CCC12CN3CC(CC)(CN(C1)C31C(=O)N(C)c3ccc(C)cc31)C2=O` (centres undefined) to `CCN(CC)CCNC(=O)c1sc2ncn(CC(=O)Nc3ccc(C)c(Cl)c3)c(=O)c2c1C`, the inhibition falls from -4.81% to -10.3%.

Going from `O=C(N/N=C/c1cccnc1)c1ccc(NC(=O)c2ccc(F)cc2)cc1` to `Cc1cc(/C=C(/C#N)C(=O)Nc2ccc(Cl)cc2)c(C)n1-c1cccnc1`, the inhibition rises from -13.1% to -8.09%.

First: NC(=O)C(Cc1ccccc1)NC(=O)C12CC3CC(CC(C3)C1)C2 (centres undefined)
Second: Cc1ccc2c(N)c(C(=O)c3ccccc3)sc2n1
The inhibition of the first is lower: 16.3% for the first, 36.2% for the second.

First: CCO[C@@H]1OC(C(N)=O)=C[C@H](c2ccc(Br)cc2)[C@H]1CCCO
Second: CCOc1ccc(C(CC(=O)O)n2cnnn2)cc1OC (centres undefined)
The inhibition of the first is lower: -4.73% for the first, -1.38% for the second.

Compared with `Cc1nnc(SCc2ccc(C(=O)c3ccc(Cl)cc3)o2)n1-c1ccccc1`, `Cn1c(SCc2ccc(F)cc2)nnc1-c1ccncc1` is lower in inhibition: 7.12% for the first, -15.7% for the second.

Going from `C=CCn1c(C2CC(=O)N(c3ccc(C)cc3)C2)nc2ccccc21` (centres undefined) to `COc1ccc(-c2cn[nH]c2-c2ccc(OC)cc2)cc1`, the inhibition rises from 0.772% to 35%.

First: COc1ccc(-c2cc3nc(C)c(CCC(=O)NC(C)CCc4ccco4)c(C)n3n2)c(OC)c1 (centres undefined)
Second: Cc1nnc(SC(C(=O)Nc2cc(Cl)cc(Cl)c2)c2ccccc2)[nH]c1=O (centres undefined)
The inhibition of the first is higher: 23.7% for the first, 14.3% for the second.

First: CCc1nc2sc(C(=O)O)c(N)c2c2c1CCCC2
Second: COC(=O)c1c(NC(=O)CCN2CCOCC2)sc2c1CCCC2
The inhibition of the first is lower: -94.9% for the first, 9.98% for the second.

Compared with `CCn1c(SCC(=O)NC2CC2)nnc1-c1ccncc1`, `CC(C)CCNC(=O)C1CCC(CNc2c(N3CCC(C)CC3)c(=O)c2=O)CC1` (centres undefined) is higher in inhibition: -12.4% for the first, 2.16% for the second.

Molecule `COC(=O)c1c(NC(=O)C2CC(C)=C(C)CC2C(=O)O)sc2c1CCCCC2` (centres undefined) has an inhibition of 20.6%.

In the case of `O=C(N/N=C\c1cccc(Br)c1)c1ccccc1-n1cccc1`, the inhibition is reported as 51.9% (active).
For `Nc1cccc(-c2cc(-c3ccccc3)nc(-c3cccc(N)c3)n2)c1`, the inhibition was 44.2% (active).
With `O=C1[C@@H](c2ccccc2)[C@@H](c2ccccc2)N1c1cccnc1` the inhibition was 63.5% (active).
For `c1ccc(C2=Nc3cccc4cccc(c34)N2)cc1`, the inhibition was 42.2% (active).
With `COc1cc([N+](=O)[O-])ccc1NC(=O)COC(=O)CCOc1ccc(C)cc1` the inhibition was 49% (active).
With `Cc1ccccc1OCC(=O)Nc1ccc(N2CCN(C(=O)C(C)C)CC2)c(Cl)c1` the inhibition was 65.5% (active).
For `C=CCNC(=O)c1ccc2c3n(nc2c1)-c1ccc(C)cc1CO3`, the inhibition was 47% (active).
With `O=C(CC(O)(C(F)(F)F)C(F)(F)F)Nc1ccc(Cl)c(Cl)c1` the inhibition was 88.8% (active).
With `CNC(=O)/C(C#N)=C/c1c(F)cccc1Cl` the inhibition was 59.2% (active).
In the case of `COc1ccc(CS(=O)/C(Cl)=C(/Cl)C(=O)Nc2ccc(OC)nc2)cc1` (centres undefined), the inhibition is reported as 88.3% (active).
In the case of `COc1ccc(NC(=O)/C(Cl)=C(/Cl)S(=O)Cc2ccc(C)cc2)cn1` (centres undefined), the inhibition is reported as 57.6% (active).
With `N#C/C(=C\c1cccnc1)C(=O)Nc1ccc(SC(F)F)cc1` the inhibition was 45.6% (active).
With `COc1ccc2c(CN3CCN(S(=O)(=O)c4cccs4)CC3)cc(=O)oc2c1` the inhibition was 52.4% (active).
In the case of `Fc1ccc(-n2c(Cc3ccccc3)nnc2SCc2nc(-c3ccc(Cl)cc3)no2)cc1`, the inhibition is reported as 41% (active).
With `Cc1ccc(-c2noc(CSc3nnc(-c4ccncc4)n3-c3ccc(F)cc3)n2)cc1` the inhibition was 46.2% (active).
For `COc1ccc(Oc2cn[nH]c2-c2ccc(OC)cc2O)cc1`, the inhibition was 45.7% (active).
With `CN(C)c1ccnc2sc(C(=O)c3ccccc3)c(N)c12` the inhibition was 40.4% (active).
With `Cc1nc2sc(C(=O)c3ccccc3)c(N)c2c2c1CCCC2` the inhibition was 41.5% (active).
For `COC(=O)c1c(NC(=O)CSc2nncs2)sc2c1CCCCC2`, the inhibition was 43.7% (active).
